Source: PubChem BioAssay
Values joined by “and” are separate entries in the source; they are usually repeats but may differ in a detail not shown here. Identical values can stand only once. Active and inactive are the calls of the source. Unless noted, how the calls were made is not given here.

Assays:
[1] = system: XIP peptide (Xip251-270) binding; experiment: XIP fragment 251-270 binding compounds – biochemical, small-molecule microarray, fluorescence 635/667 nm, 0.1 µg/mL protein, primary screen (AID 1182); details: fluorescent protein binding, 635 nm, higher = more signal, called active from +8 up or from −8 down
[2] = system: XIP peptide (Xip251-270); experiment: compounds binding XIP fragment 251-270 – biochemical, small-molecule microarray, fluorescence 635/667 nm, 0.5 µg/mL protein, primary screen (AID 1183); details: fluorescence 635 nm, higher = more signal
[3] = blood-stage malaria parasite viability loss – strain 3D7, DAPI fluorescence, 100 nL, primary screen (AID 1184);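 further: parasites grown inside human red blood cells in medium with human serum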; details: P. falciparum 3D7 growth, 3 d, higher = more signal
[4] = biological target: Homeobox protein Hox-A13 (Mus musculus) (UniProt Q62424); experiment: disruptors of Hoxa13 oligonucleotide interaction – biochemical, fluorescence polarization, labeled oligonucleotide, primary screen (AID 1185); details: Hoxa13:DNA binding, 15 min, higher = more signal, called active from +8 up or from −8 down
Chain of Homeobox protein Hox-A13 (Mus musculus) (Q62424 whole entry, looked up): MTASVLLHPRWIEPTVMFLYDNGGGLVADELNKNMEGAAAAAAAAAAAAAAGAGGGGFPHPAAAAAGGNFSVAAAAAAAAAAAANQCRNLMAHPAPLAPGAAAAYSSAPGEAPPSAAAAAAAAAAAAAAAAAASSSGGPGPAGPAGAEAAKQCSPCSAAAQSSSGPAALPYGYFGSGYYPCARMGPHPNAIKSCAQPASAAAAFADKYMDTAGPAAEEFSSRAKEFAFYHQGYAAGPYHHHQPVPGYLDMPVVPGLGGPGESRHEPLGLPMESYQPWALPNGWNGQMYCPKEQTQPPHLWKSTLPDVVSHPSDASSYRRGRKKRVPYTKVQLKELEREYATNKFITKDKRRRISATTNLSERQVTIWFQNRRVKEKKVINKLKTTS

[5] = blockers of DNA damage checkpoint Chk1 activation – imaging, HeLa, hydroxyurea, phospho-Chk1 antibody, percent positive cells, primary screen (AID 1186); details: hydroxyurea-induced phospho-Chk1 immunofluorescence imaging, higher = more signal
[6] = blockers of DNA damage checkpoint Chk1 activation – imaging, HeLa, hydroxyurea, phospho-Chk1 nuclear intensity, primary screen (AID 1187); details: hydroxyurea-induced phospho-Chk1 immunofluorescence imaging, higher = more signal

Structure (SMILES)	composite z-score [1]	composite z-score [2]	z-score [3]	z-score [4]	z-score [5]	z-score [6]
C=CCN(C(=O)C(c1cccs1)N(C(=O)/C=C\C(=O)O)C(C)(C)CO)C(C)(C)C (stereo unspecified)	0.075 (inactive) and -0.479 (inactive)	-0.796 and 0.851	0.37 and -0.0391	0.692 (inactive) and 0.558 (inactive)	-0.225 (inactive) and -0.215 (inactive)	0.269 (inactive) and 0.799 (inactive)
C[N+](C)(C)CCCCNC(=O)[C@H]1C[C@H]2C(=O)N[C@@H](CCCC[N+](C)(C)C)C(=O)N2[C@H]1c1cccc(OCCO)c1	1.64 (inactive) and 0.768 (inactive)	0.921 and 0.684	0.211 and -0.244	-1.74 (inactive) and -2.51 (inactive)	-0.885 (inactive) and -0.42 (inactive)	-0.771 (inactive) and -0.16 (inactive)
CCOC(=O)[C@@H]1CC=C2CC1C(=O)N1CCC[C@@H]1[C@H]2O[Si](C)(C)C(C)(C)C (stereo partly specified)	-1.06 (inactive) and -0.793 (inactive)	-1.29 and -0.354	1.82 and -0.618	-1.82 (inactive) and -4.44 (inactive)	0.113 (inactive) and -0.726 (inactive)	0.0897 (inactive) and -0.761 (inactive)
O=C1C[C@]2(c3ccc([N+](=O)[O-])cc3)C(=O)N(Cc3ccccc3)c3cc(CO)ccc3[C@H]2N1C1CCCCC1	-0.182 (inactive) and 0.877 (inactive)	-0.242 and 0.519	1.04 and -1.97	-1.48 (inactive) and -3.19 (inactive)	0.112 (inactive) and -0.427 (inactive)	0.357 (inactive) and -0.265 (inactive)
C[N+](C)(C)CCCCCCNC(=O)[C@H]1C[C@H]2C(=O)N[C@@H](CCCC[N+](C)(C)C)C(=O)N2[C@H]1c1cccc(OCCO)c1	0.421 (inactive) and 1.17 (inactive)	0.691 and 0.903	0.11 and 0.17	-2.01 (inactive) and -2.31 (inactive)	0.247 (inactive) and 0.199 (inactive)	0.316 (inactive) and -0.109 (inactive)
CCCCCN1CC=CC23O[C@@H]4C=CCCOC(=O)C4[C@H]2C(=O)N(C(C)CO)[C@@H]3C1=O (stereo partly specified)	0.79 (inactive) and 0.201 (inactive)	0.675 and 0.445	-0.165 and -0.358	-5.44 (inactive) and -4.65 (inactive)	-0.605 (inactive) and 0.667 (inactive)	0.0018 (inactive) and 0.28 (inactive)
C=C[C@@H](OC)[C@H](O)c1ccc(O)c(F)c1	-0.25 (inactive) and -2.1 (inactive)	0.116 and 0.444	0.295 and 0.636	-0.933 (inactive) and 0.017 (inactive)	0.591 (inactive) and -0.353 (inactive)	0.496 (inactive) and 0.357 (inactive)
C=CCN(C(=O)C(c1cccs1)N(C(=O)/C=C\C(=O)O)C(C)(C)CO)c1ccc(OC)cc1 (stereo unspecified)	-0.114 (inactive) and 0.302 (inactive)	-1.17 and -0.372	-0.89 and 0.294	-0.168 (inactive) and -2.07 (inactive)	-0.951 (inactive) and -0.63 (inactive)	-1.17 (inactive) and -0.0664 (inactive)
C=CCN(C(=O)C1N(CCCCCCO)C(=O)C2C(C(=O)O)C3C=CC21O3)C(C)(C)C (stereo unspecified)	-0.501 (inactive) and -0.559 (inactive)	0.429 and -1	-0.0557 and 0.444	-0.569 (inactive) and -2.68 (inactive)	-0.178 (inactive) and -0.102 (inactive)	-0.0517 (inactive) and 0.113 (inactive)
CC(CO)N1C(=O)[C@@H]2C3C(=O)OCCC=C[C@H]3OC23C=CCN(CCN2CCOCC2)C(=O)[C@@H]13 (stereo partly specified)	-0.163 (inactive) and 0.286 (inactive)	-0.0259 and 0.321	-0.195 and 0.513	-6.39 (inactive) and -7.63 (inactive)	0.079 (inactive) and 0.456 (inactive)	-0.204 (inactive) and 0.371 (inactive)
COC(=O)[C@@]1(Cc2ccc(OC)cc2)[C@H]2c3cc(C(=O)N(C)C)n(Cc4ccc(O)c(OC)c4)c3C[C@H]2CN1C(=O)c1ccccc1	0.371 (inactive) and 0.389 (inactive)	0.594 and 0.642	-1.65 and -1.56	-5.37 (inactive) and -3.28 (inactive)	0.402 (inactive) and -0.804 (inactive)	0.504 (inactive) and -0.921 (inactive)
C=CCN(CCCC)C(=O)C1N(C(C)(C)CO)C(=O)C2C(C(=O)O)C3C=CC21O3 (stereo unspecified)	-0.485 (inactive) and -0.807 (inactive)	0.214 and -0.185	0.102 and 0.116	-0.224 (inactive) and -0.0596 (inactive)	-0.356 (inactive) and 0.83 (inactive)	-0.0315 (inactive) and 1.16 (inactive)
C=CCN(C(=O)C(c1cccs1)N(C(=O)/C=C\C(=O)O)c1c(Cl)cccc1CO)c1ccc(OC)cc1 (stereo unspecified)	0.861 (inactive) and 0.113 (inactive)	-0.457 and -1.04	0.734 and 1.62	0.171 (inactive) and -1.67 (inactive)	-0.0464 (inactive) and 0.245 (inactive)	0.0355 (inactive) and 0.636 (inactive)
C=C[C@H](OC)[C@@H](O)c1ccc(O)c(F)c1	0.406 (inactive) and -0.397 (inactive)	0.563 and 0.0248	1.66 and 0.778	0.0518 (inactive) and 0.0165 (inactive)	-0.0834 (inactive) and -0.834 (inactive)	-0.132 (inactive) and -0.265 (inactive)
C=CC[C@H](O)c1ccc(OCCO)cc1	0.179 (inactive) and 0.125 (inactive)	-1.28 and -0.655	-0.597 and 1.72	-0.488 (inactive) and -0.803 (inactive)	-0.23 (inactive) and 0.182 (inactive)	0.313 (inactive) and 0.469 (inactive)
C=CCN(C(=O)C1N(C(C)(C)CO)C(=O)C2C(C(=O)O)C3C=CC21O3)c1ccc(OC)cc1 (stereo unspecified)	0.382 (inactive) and -0.0838 (inactive)	-0.383 and -1.8	-0.445 and 0.004	-1.43 (inactive) and 0.701 (inactive)	2.27 (inactive) and 0.407 (inactive)	1.44 (inactive) and 0.526 (inactive)
C=CCN(Cc1ccccc1)C(=O)C1N(c2c(Cl)cccc2CO)C(=O)C2C(C(=O)O)C3C=CC21O3 (stereo unspecified)	0.297 (inactive) and -0.407 (inactive)	-2.24 and -0.403	-0.0029 and -1.42	0.428 (inactive) and -1.12 (inactive)	-0.544 (inactive) and -0.696 (inactive)	-0.649 (inactive) and -0.167 (inactive)
C=C[C@H](C)[C@H](O)c1ccc(O)c2ccccc12	-0.389 (inactive) and -0.742 (inactive)	-0.236 and 0.788	0.138 and 0.719	-3.07 (inactive) and -2.91 (inactive)	-1.1 (inactive) and -1.31 (inactive)	-0.114 (inactive) and -0.271 (inactive)
C=CCN(CCCCC)C(=O)C(c1cccs1)N(C(=O)/C=C\C(=O)O)c1ccc(CCO)cc1 (stereo unspecified)	-0.141 (inactive) and 0.737 (inactive)	0.861 and -0.198	0.653 and 0.454	-0.227 (inactive) and 0.0535 (inactive)	0.51 (inactive) and 0.163 (inactive)	0.571 (inactive) and -0.0484 (inactive)
CC(CO)N1C(=O)[C@@H]2C3C(=O)OCCC=C[C@H]3OC23C=CCN(C(C)(C)C)C(=O)[C@@H]13 (stereo partly specified)	-0.516 (inactive) and 0.463 (inactive)	-0.947 and -0.179	0.35 and 0.567	-5.55 (inactive) and -5.92 (inactive)	0.545 (inactive) and -0.0027 (inactive)	-0.0537 (inactive) and -0.28 (inactive)
CCC[C@@H]1C[C@@]1(CCC)[C@@H](NC(=O)c1ccc(-c2ccccc2)cc1)c1cccc(Cl)c1	0.176 (inactive) and 0.184 (inactive)	-0.659 and 0.146	-0.687 and -1.16	-3.47 (inactive) and -5.25 (inactive)	0.722 (inactive) and 0.514 (inactive)	-0.198 (inactive) and 0.301 (inactive)
CC(C)OC(=O)C=C1C[C@@H](c2ccccc2)O[C@@H](c2ccccc2)O1	-0.0817 (inactive) and 0.574 (inactive)	0.686 and 0.831	-0.129 and 0.276	-3.55 (inactive) and -3.56 (inactive)	-0.502 (inactive) and -0.334 (inactive)	-0.687 (inactive) and -0.132 (inactive)
C=CCN(C(=O)C1N(CCOCCO)C(=O)C2C(C(=O)O)C3C=CC21O3)c1ccc(OC)cc1 (stereo unspecified)	-0.675 (inactive) and -0.315 (inactive)	0.138 and 0.24	0.301 and -0.0133	-1.06 (inactive) and -0.636 (inactive)	0.0962 (inactive) and 0.399 (inactive)	-0.087 (inactive) and 0.191 (inactive)
C#CCN1C(/C=C/c2ccccc2)C(=O)OC[C@H]1c1ccccc1 (stereo partly specified)	-0.538 (inactive) and 0.237 (inactive)	-0.0814 and 0.83	-2.32 and -1.18	0.468 (inactive) and -2.46 (inactive)	-0.322 (inactive) and 0.0385 (inactive)	-0.322 (inactive) and -0.239 (inactive)
COC(=O)[C@@]1(Cc2ccccc2)[C@H]2c3cc(C(=O)N(C)C)n(Cc4ccc(C)c(F)c4F)c3C[C@H]2CN1C(=O)c1ccccc1	-0.103 (inactive) and -0.157 (inactive)	0.639 and 0.462	-1.74 and -1.65	-4.22 (inactive) and -3.34 (inactive)	-0.387 (inactive) and 0.293 (inactive)	-0.653 (inactive) and 0.169 (inactive)
CCOC(=O)C[C@H]1[C@H](OC(=O)c2ccccc2-c2ccccc2)[C@@H](NC(=O)c2ccccc2)c2cc(OCCCO)ccc2N1C(=O)c1ccc2ccccc2n1	-0.196 (inactive) and 0.367 (inactive)	-0.0343 and 0.393	-0.345 and 0.0894	-3.24 (inactive) and -1.56 (inactive)	0.105 (inactive) and -0.0471 (inactive)	0.118 (inactive) and -0.0805 (inactive)
